From PubChem
The list is not random: actives were taken first. Their share in the collection is about 21%.
Pf growth 48h = P. falciparum growth inhibition at 48 hours (one generation). P. falciparum luciferase growth in erythrocytes, 48 h. Potency, µM (titrated, usually from 28.7 µM), for the others: top-dose activity change, negative = inhibition, actives largely listed as inhibitors. hit rate 5.9% among 310,000; further: potency means the concentration at half of the fitted maximal effect; on the % scale 0 is the no-effect control and ±100 the full control effect
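Luciferase-expressing P. falciparum in infected erythrocytes (2% hematocrit, 0.1% parasitemia final) in RPMI 1640/0.5% Albumax were exposed to compound for 48 hours at 37 C, 5% CO2; growth read as luminescence.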
Cycloheximide cs = counter-screen hit for Shiga toxin inhibitors, cycloheximide; cell reporter, cycloheximide protein synthesis inhibition counterscreen; AID 2314; hit rate 12% among 300,000; max response, %; in the data active means max response mostly above about 13%, no sharp cut-off; inactive means mostly below about 14%; further: read at 38.3 µM for the half of the compounds with a filed dose; 0% is about no effect
Shiga inhibitor = blocks Shiga toxin action in Vero cells; Vero cells, Shiga toxin protein synthesis inhibition reporter; inhibition, % at 38.7 µM; hit rate 9.2% among 290,000; AID 2315; in the data active means inhibition mostly above about 28%, no sharp cut-off; inactive means mostly below about 43%; further: 0% is about no effect
NS1 function inh = blocks influenza NS1 protein function; Potency, µM (doses to about 46.1 µM), without a hit: at the top dose activity, positive = more growth; hit rate 0.4% among 270,000; AID 2326; calls by dose curve; further: potency means the concentration at half of the fitted maximal effect; actives are rising curves; nearly all actives have a fitted effect of over 50% in size
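Compounds were scored for reversing the slow growth caused by influenza A NS1 in S. cerevisiae, measured by optical density at 600 nm. Assay medium contained 2% galactose at pH 6.0; NS1-free yeast of the same strain were the positive control.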
FBPA Giardia inh = inhibitors of Giardia lamblia fructose-1,6-bisphosphate aldolase | A8B2U2 | purified Giardia FBPA | Potency, µM (highest dose often 59.6 µM), inactives show at the top dose activity, negative = inhibition, actives largely listed as inhibitors | hit rate 0.71% among 290,000 | AID 2451; further: potency means the concentration at half of the fitted maximal effect; on the % scale 0 is the no-effect control and ±100 the full control effect; nearly all actives have a fitted effect of over 55% in size
Target sequence (A8B2U2 whole entry, looked up): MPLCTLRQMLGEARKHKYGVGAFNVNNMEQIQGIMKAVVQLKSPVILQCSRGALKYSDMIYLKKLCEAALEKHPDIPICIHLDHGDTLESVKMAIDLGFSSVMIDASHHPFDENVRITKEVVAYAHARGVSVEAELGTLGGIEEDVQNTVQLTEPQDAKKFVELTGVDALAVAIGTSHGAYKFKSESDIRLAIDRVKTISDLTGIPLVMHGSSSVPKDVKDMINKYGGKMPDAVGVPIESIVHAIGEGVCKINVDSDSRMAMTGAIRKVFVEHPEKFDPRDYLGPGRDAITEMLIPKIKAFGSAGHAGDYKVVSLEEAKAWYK
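Giardia FBPA (40 nM reagent) was preincubated 10 min at RT with compound (up to 57.5 uM final), then substrate plus GAPDH/TPI/NAD/arsenate coupling system with diaphorase/resazurin was added; resorufin fluorescence (525/598 nm) was read after 20 min.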
Pf growth 96h = P. falciparum growth inhibition at 96 hour, primary screen for plastid delayed-death inhibitors. P. falciparum luciferase reporter growth, 96 h. Potency, µM (doses to about 28.7 µM), without a hit: top-dose activity change, negative = inhibition, actives largely listed as inhibitors. hit rate 6.9% among 320,000; further: potency means the concentration at half of the fitted maximal effect; on the % scale 0 is the no-effect control and ±100 the full control effect
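Erythrocytes infected with luciferase-expressing P. falciparum were dispensed at 2% hematocrit and 0.05% parasitemia (final), then incubated with compounds 96 hours at 37 C in 5% CO2. Luminescence after detection reagent addition reported growth.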
* hit, by the source's call; i = inactive; ? = inconclusive; / = no result given; ! = not confirmed by another sample; [ ] = another dose, or the depositor's remark. Unless noted, the call rests on the fitted dose curve; in most records, active means well fitted curve in the direction sought with a large enough effect; inconclusive means small, poorly fitted or top-dose-only effect, or another doubt; inactive means no such curve, though single readings can be large; an effect the other way counts as inactive or inconclusive.

SMILES | Pf growth 48h | Cycloheximide cs | Shiga inhibitor | NS1 function inh | FBPA Giardia inh | Pf growth 96h
O=C(CSc1n[nH]c(-c2ccncc2)n1)Nc1ccccc1Cl | 2% | / | / | / | / | 3%
Cc1ccc(C(=O)OCC(=O)Nc2ccc3c(c2)OCO3)cc1S(=O)(=O)N1CCOCC1 | -1% | -1 | -11 | 5% | -8% | -14%
O=C(Nc1cccc(Cl)c1)O/N=C\c1ccncc1 | 25% | 5 | 21 | -4% | 0% | 67%
COC(=O)[C@@H](NC(=O)O[C@@H]1C(=O)c2cc(OC)ccc2O[C@H]1c1ccc(OC)c(Br)c1)C(C)C | / | / | / | / | -1% | /
COc1ccc(C(C(=O)NC2CCCCC2)N(C(=O)Cc2c[nH]c3ccccc23)c2ccccc2C)cc1OC (centres undefined) | ? | -2 | -13 | 29% | -15% | 13µM*
COc1ccc2nc(NC(=O)C3CCN(C(=O)c4ccco4)CC3)sc2c1 | 4% | 36* | 144* | -14% | -10% | ?
CSc1cc(-c2ccncc2)nc(-c2ccc(Cl)cc2)c1 | / | -3 | -3 | -1% | 5% | 15µM*
O=C(OCCCN1C(=O)c2ccccc2C1=O)c1ccco1 | 3% | 1 | -4 | -8% | -2% | /
CC(=O)c1cccc(NC(=S)NCCC2=CCCCC2)c1 | -5% | 33* | 47* | -11% | -6% | 132%
NC(=O)c1oc2ccccc2c1NC(=O)c1nc2ccccc2s1 | 164% | 41* | 99* | -4% | 1% | -72%
COc1ccc(/C(O)=C/c2nc3ccc(C(=O)NCCc4cccc(C)c4)cc3[nH]c2=O)cc1OC | 4.7µM* | -1 | -13 | ? | -4% | ?
O=C(Nc1cccnc1)c1cnc2ccccc2n1 | 64% | 13* | 70* | -15% | -6% | ?
CCC(C(=O)NC1CCCCC1)n1c2ccccc2c2nc(=O)cc(C)n21 (centres undefined) | -7% | -3 | 18 | 9% | / | ?
Cc1c(Cl)c([N+](=O)[O-])nn1CCCC(=O)Nc1cccc(Cl)c1 | 27% | 4 | 11 | -5% | -6% | 0%
CCc1noc(C)c1C(=O)N(CC)CC(=O)Nc1cc(Cl)ccc1C | -12% | / | / | / | / | -23%
C=CCn1c(-c2ccc(C)cc2)nc2ccccc21 | / | 9 | 26 | -156% | -1% | -12%
COc1ccccc1NC(=O)CN1CCN(CC(=O)Nc2ccc(OCc3ccccc3)cc2)CC1 | ? | 20* | 18 | -103% | -8% | -18%
CN(C)S(=O)(=O)c1ccc(NC(=O)C2CCCN(C(=O)c3ccc(Cl)cc3)C2)cc1 (centres undefined) | -2% | -6 | -9 | -16% | -2% | ?
COc1ccc(C2CC(=O)Oc3cc(C)c(Cl)cc32)cc1 (centres undefined) | / | 6 | i | / | 2%[89.2 µM] | /
Cc1cccc(N(Cc2ccccc2)C(=O)c2ccc(C)c(S(=O)(=O)N3CCOCC3)c2)c1 | 7.4µM* | / | / | / | / | ?
CCOC(=O)CSc1cc(C)nc2ccc(OC)cc12 | ? | -4 | -24 | -3% | 1% | 28%
C=C1C=CS(=O)(=O)N(C(CC(C)C)C(=O)OC)C1 (centres undefined) | / | 11 | -7 | / | -8% | /
COCCCNC(=S)N/N=C/c1ccc(O)cc1O | 30% | 12 | 32 | 2% | 16% | -4%
C=C[C@@]1(C)CC(=O)[C@]2(O)[C@@]3(C)[C@H](O)CCC(C)(C)[C@@H]3[C@H](O)[C@H](OC(C)=O)[C@@]2(C)O1 | / | -1 | -7 | / | 0% | /
COc1ccc(N2CCN(c3c(S(=O)(=O)c4ccccc4)cnc4ccc(OC)cc34)CC2)cc1 | 8.3µM* | -2 | 13 | ? | 2% | 4.1µM*
SMILES | Pf growth 48h | Cycloheximide cs | Shiga inhibitor | NS1 function inh | FBPA Giardia inh | Pf growth 96h
CCOC(=O)c1ccc(NC(=S)NCCC2=CCCCC2)cc1 | ? | 3 | -3 | 18% | 4% | ?
CCOC(=O)c1sc(NC(=O)Cc2ccc(F)cc2)nc1C | -20% | 29* | 46 | / | -3% | ?
C/C(=N\NC(=O)c1cccc(S(=O)(=O)Nc2ccccc2Cl)c1)c1ccco1 | 13% | 2 | 2 | ? | 2% | -12%
CS(=O)(=O)N1CCCC(C(=O)Nc2ccc(F)c(F)c2)C1 (centres undefined) | 23% | / | / | / | / | 13%
Cc1sc(NC(=O)CN2CCOCC2)nc1-c1ccc2c(c1)CCN2S(=O)(=O)c1ccccc1 | 12µM* | -4 | -2 | 8% | -6% | /
COC(=O)c1ccc(N2CCN(S(=O)(=O)c3c(C)cc(C)cc3C)CC2)c([N+](=O)[O-])c1 | 12µM* | -2 | -14 | 14% | 1% | ?
Cc1oc(-c2ccc(-c3ccccc3)cc2)nc1CN(CCO)C(C)C | 159% | 37* | 32 | -12% | -9% | ?
COc1ccccc1C(=O)Nc1ccccn1 | 256% | 36* | 60* | -4% | 4% | ?
CN(Cc1ccccc1)S(=O)(=O)c1ccc(OCC(=O)NCc2ccncc2)cc1 | 4.7µM* | 0 | 2 | 1% | / | -3%
COc1cc(C(=O)NC2Cc3ccccc3C2)ccc1OC1CCN(C(C)=O)CC1 | ? | 8 | -3 | -16% | / | ?
Cc1c(OC(C)C(=O)NCc2cccnc2)ccc2c3c(c(=O)oc12)CCCC3 (centres undefined) | -16% | -2 | -12 | -48% | / | 12µM*
CN1C=CC(=CC=C2C=CC(=O)C=C2)C=C1 | 4.7µM* | -4 | 1 | 2% | -1% | 1.9µM*
Oc1ccc(/C=N/Nc2nc(-c3ccc(Cl)cc3)cc(C(F)(F)F)n2)cc1 | ? | 11 | 1 | 10% | -4% | ?
Cc1ccc(CNC(=O)Cn2ccc3cc(S(=O)(=O)N4CCCCCC4)ccc32)cc1 | ? | -2 | -2 | 17% | -2% | ?
C/C(=N\NC(=O)COc1ccc(C(C)(C)C)cc1)c1ccc(N2CCOCC2)cc1 | 2% | 24* | -30 | 4% | -4% | ?
CCOc1ccc(C(=O)Nc2cc(NC(=O)c3ccc(OCC)c(Cl)c3)cc(C(=O)O)c2)cc1Cl | 4% | -3 | -3 | 2% | 8% | 25%
CCOc1cccc2cc(C(=O)N3CCOCC3)c(=O)oc12 | 16% | 9 | 6 | 5% | -7% | 12µM*
Cc1ccc(NS(=O)(=O)c2c(C)[nH]c(=O)[nH]c2=O)c(C)c1 | 8% | -2 | 3 | 1% | 6% | 27%
CC(OC(=O)C1CCC1)C(=O)Nc1cc(Cl)cc(Cl)c1 (centres undefined) | 15% | / | / | / | / | 3%
O=C(OCC(=O)c1ccc(Cl)cc1Cl)c1cnccn1 | 24% | -4 | -4 | -2% | 5% | 9%
CCSc1nnc(NC(=O)[C@@H](NC(=O)c2cccc(C)c2)C(C)C)s1 | 3% | -1 | -1 | -8% | -10% | 17%
CCOc1ccc(-c2ccc(SCC(=O)NCC3CCCO3)nn2)cc1 (centres undefined) | 100% | 37* | 47 | / | -8% | 451%
CCOc1ccc(/C=C2\SC(=S)N(N3C(=O)C4CC4C3=O)C2=O)cc1 (centres undefined) | 4.1µM* | 8 | 18 | 0% | 4% | -7%
CCOC(=O)c1cnc(-n2nc(C)cc2C)nc1NCCO | ? | -2 | -4 | 2% | / | 36%
Cc1c(OCC(F)(F)F)ccnc1CS(=O)c1nc2ccccc2[nH]1 (centres undefined) | 10% | 27* | 116*! | -8% | -15% | -18%
Cc1cc(C)nc(N2CCCC(C(=O)Nc3nc4ccc(S(C)(=O)=O)cc4s3)C2)n1 (centres undefined) | 7.4µM* | 1 | -14 | -39% | -1% | /
Cc1ccc(NC(=S)NC2CC3CCCC(C2)N3Cc2cccs2)cc1 (centres undefined) | ? | -4 | -21 | 0% | 5% | -26%
